Experimental data as given in PubChem BioAssay AID1159524 (National Center for Advancing Translational Sciences (NCATS), 2015).
Hit rate of the full screen: of about 410,000 compounds, about 5,100 (1.2%) were called active. About 8% were inconclusive and are not listed. Calls come from the whole dose curve; tested in HEK293T cells. What follows is part of a selection rich in actives, with near analogues and random picks from the rest.

experiment: High Throughput Screening for Foot and Mouth Disease Virus Antivirals; conditions: FMDV antiviral cell-based qHTS; series mostly up to 57.9 µM; activity change, negative = inhibition: at the top concentration; note: read-out not given here; nearly all actives have a fitted effect of over 45% in size
% is set by controls: 0 for no effect and ±100 for the full control effect; potency is the fitted concentration of half-maximal effect.

| SMILES | activity change, negative = inhibition | Potency |
| --- | --- | --- |
| CNc1nc(-c2ccccc2OC)nc2ccccc12 | -11.7% (inactive) |  |
| CCOc1ccc(/C=C(\C#N)c2nc3ccccc3c(=O)[nH]2)cc1OC | 10.8% (inactive) |  |
| COc1ccc(OCCCn2c(C)nc3cc(C)c(C)cc32)cc1 | -14.5% (inactive) |  |
| O=C(CSc1nccn1Cc1ccc(F)cc1)NCc1ccccc1 | -2.54% (inactive) |  |
| CCCCn1c(=O)c2oc3ccccc3c2n(CC(=O)Nc2ccccc2OC)c1=O | 12.7% (inactive) |  |
| CCN(CC(=O)NCCc1ccccc1)S(=O)(=O)c1ccc(C)cc1 | -8.3% (inactive) |  |
| COC(=O)c1ccccc1C(=O)NCc1nc(N2CCCC2)c2cccc(C)c2n1 | -14.1% (inactive) |  |
| COc1ccc(CCNc2ncnc3sc(C(=O)N4CCCC4)c(C)c23)cc1OC | -6.91% (inactive) |  |
| CCOc1ccc(NC(=O)CC2C(=O)N(c3cccc(OC)c3)C(=O)N2C2CCCCC2)cc1 (stereo unspecified) | -13.3% (inactive) |  |
| Cc1cc(C)cc(OCC(=O)Nc2c(C(=O)c3ccccc3)oc3ccccc23)c1 | 12.3% (inactive) |  |
| CC(c1cccnc1)N(CCN(C)C)C(=O)Nc1ccc(Cl)c(Cl)c1 (stereo unspecified) | -16.7% (inactive) |  |
| CC(=O)Nc1ccc(S(=O)(=O)N2CCN(CCCOc3cc(C)ccc3C)CC2)cc1 |  | 31.6 µM (active) |
| COc1cccc(-c2nc(Nc3ccncc3)c3ccccc3n2)c1 | -29.5% (inactive) |  |
| COc1ccc(N2CCN(C(=O)CSc3nnc4ncccn34)CC2)cc1 | -1.95% (inactive) |  |
| Cc1cccc(NC(=O)Cn2cc(S(=O)(=O)Cc3ccccc3Cl)c3ccccc32)c1 | -1.97% (inactive) |  |
| CCNc1ncc2nc(CCc3ccccc3)c(=O)n(-c3ccc(OC)cc3)c2n1 | -10.2% (inactive) |  |
| Cc1ccc(Nc2nc(CSc3nnc(-c4ccncc4)n3-c3ccccc3C)cs2)cc1 |  | 31.6 µM (active) |
| Cc1ccc(/C(=C/CN2CCCC2)c2ccccn2)cc1 | 1.29% (inactive) |  |
| N#Cc1ccc(CN2CCCC3(CCN(C(=O)c4ccco4)CC3)C2)cc1 | -10.4% (inactive) |  |
| Cc1ccc(OCC(=O)Nc2ccc(N3CCN(C(=O)c4ccco4)CC3)cc2)c(C)c1 |  | 15.8 µM (active) |
| CCn1c2ccccc2c2cc(CN3CCN(Cc4cccc(Cl)c4)CC3)ccc21 | 13.2% (inactive) |  |
| Cc1cc(C)nc(S/C=C/C(=O)c2ccccc2)n1 |  | 12.6 µM (active) |
| Cc1ccc(CN2CCC(CNC(=O)c3cnn(-c4ccc(C)cc4)c3C3CCN(C(=O)OC(C)(C)C)CC3)CC2)cc1 | -4.3% (inactive) |  |
| O=c1oc2ccccc2c(O)c1C(c1ccccc1O)c1c(O)c2ccccc2oc1=O | -1.16% (inactive) |  |

| SMILES | activity change, negative = inhibition | Potency |
| --- | --- | --- |
| COc1ccccc1CNc1ncnc2ccc(-c3c(C)noc3C)cc12 | 7.35% (inactive) |  |
| COC1C[C@@H](O[C@@H]2C(C)C(=O)OC(C)C(C)C(O)C(C)C(=O)[C@@]3(CO3)CC(C)C(OC3OC(C)CC(N(C)C)C3O)C2C)OC(C)[C@@H]1O (stereo partly specified) | -3.24% (inactive) |  |
| CN(C)c1ccc(-c2nc(NCCN3CCOCC3)c3ccccc3n2)cc1 | 14.2% (inactive) |  |
| Cc1nnc(NC(=O)CSc2nc3c([nH]c4ccccc43)c(=O)n2-c2cccc(Cl)c2)s1 | -12.3% (inactive) |  |
| N#CC1=C(N)Oc2cc(O)ccc2C1C1CCCCC1 (stereo unspecified) | -23.5% (inactive) |  |
| CCOC(=O)c1ccc(NC(=O)c2nc(SCc3ccc(F)cc3)ncc2Cl)cc1 | -13.5% (inactive) |  |
| CC(=O)Nc1cccc(/C(C)=N/NC(=O)c2c(-c3ccccc3Cl)noc2C)c1 |  | 25.1 µM (active) |
| CCCS(=O)(=O)N1CCC(C(=O)NCCCN(C)Cc2ccccc2)CC1 |  | 28.2 µM (active) |
| CCCc1nc2scc(-c3ccc(C)cc3)c2c(=O)n1N | -16.7% (inactive) |  |
| COc1cccc(CNc2nc(NCc3ccccc3OC)nc3ccsc23)c1 |  | 25.1 µM (active) |
| Cc1nc2ccc(NC(=O)c3cccc(S(=O)(=O)N4CCOCC4)c3)cc2s1 |  | 31.6 µM (active) |
| CCc1nccn1S(=O)(=O)c1cccc([N+](=O)[O-])c1 | -18.2% (inactive) |  |
| Cc1ccc(CN2CCCn3nc(C(=O)NCc4ccccc4Cl)cc3C2=O)cc1 | -14.4% (inactive) |  |
| O=C(CSc1oc(-c2ccc(F)cc2)nc1S(=O)(=O)c1ccc(Br)cc1)NC1CCCCC1 | -1.69% (inactive) |  |
| O=C(c1ccncc1)N1CCC2(CCN(Cc3cc(C(F)(F)F)cc(C(F)(F)F)c3)CC2)CC1 | -8.53% (inactive) |  |
| COc1cccc(-n2cc(C(=O)NCc3cccc(Cl)c3)c3ccccc3c2=O)c1 | 25.5% (inactive) |  |
| O=C(COC(=O)c1ccccc1)c1ccc2c(c1)OCCO2 |  | 12.6 µM (active) |
| CCNc1ncc2ncc(=O)n(Cc3cccc(OC)c3)c2n1 | -19.5% (inactive) |  |
| CC(C)OC(=O)c1ccc(NCc2cc(O)ccc2O)cc1Cl |  | 8.91 µM (active) |
| O=C1CC(c2nnc(Cc3ccc(Cl)cc3)o2)CN1c1ccccc1 (stereo unspecified) | 1.46% (inactive) |  |
| COCc1[nH]nc2c1C(C1C=CCCC1)C(C#N)=C(N)O2 (stereo unspecified) |  | 31.6 µM (active) |
| CC(=O)N1CCC2(CCCN(c3ncccn3)C2)CC1 | 7.55% (inactive) |  |
| COc1ccc(C(=O)N2CCC[C@@]3(CCN(C(=O)NC(C)C)C3)C2)cc1 | 1.76% (inactive) |  |
| CCc1nn(CC(=O)Nc2cc(C)cc(C)c2)c(=O)c2cc3sccc3n12 | -19% (inactive) |  |

| SMILES | activity change, negative = inhibition | Potency |
| --- | --- | --- |
| O=C(OCC(=O)N1CCN(C(=O)c2ccco2)CC1)c1ccc(Cl)c(Cl)c1 | 0% (inactive) |  |
| COCCNC(=S)N/N=C/c1c(C)[nH]c2ccccc12 |  | 20 µM (active) |
| O=S(=O)(c1ccccc1)N1CCC2(CC1)CN(Cc1nccs1)C2 | -5.22% (inactive) |  |
| CC1=C(c2ccc(F)cc2)S(=O)(=O)N=C1N1CCC(C(=O)NCCc2ccccc2C)CC1 | -26.8% (inactive) |  |
| CC(O)[C@@H](N)C(=O)O (stereo partly specified) | -4.38% (inactive) |  |
| O=C1Oc2ccccc2C(=O)/C1=C/c1ccccc1O |  | 28.2 µM (active) |
| CSCCC(NS(=O)(=O)c1ccc(C)cc1)C(=O)NCCc1c[nH]c2ccccc12 (stereo unspecified) | 24.8% (inactive) |  |
| O=C(NCc1cccnc1)c1ccc(CS(=O)(=O)c2ccc(Br)cc2)o1 | -5.61% (inactive) |  |
| Cc1ccc2cc(CCNC(=O)c3c(-c4ccccc4Cl)noc3C)c(=O)[nH]c2c1 | -12.7% (inactive) |  |
| O=C(c1ccc2c(c1)N(Cc1ccccc1)C(=O)c1ccccc1S2(=O)=O)N1CCCC1 | 3.75% (inactive) |  |
| COc1cccc(CNC(=O)c2ccc3c(Cl)c4c(nc3c2)CCCC4)c1 | 12.9% (inactive) |  |
| CC1=CC(C)(C)Nc2ccc(OC(=O)CN3C(=O)C4CCCCC4C3=O)cc21 (stereo unspecified) |  | 20 µM (active) |
| CCCc1ccc(-c2c(C)sc(NC(=O)c3ccnn3C)c2C#N)cc1 |  | 15.8 µM (active) |
| CCC1CN(CCNC(=O)c2cccc(C)n2)Cc2cc(OC)ccc2O1 (stereo unspecified) | -4.29% (inactive) |  |
| Cc1cccc(-n2c(SCC(N)=O)nc3c(c2=O)C2(CCCCC2)Cc2ccccc2-3)c1 |  | 14.1 µM (active) |
| CC=CCn1c(SCCCc2ccccc2)nc2c1c(=O)[nH]c(=O)n2C | -12.5% (inactive) |  |
| Cn1cccc1C(=O)N1CCC[C@@]2(CCN(Cc3nccs3)C2)C1 | -10.5% (inactive) |  |
| O=C(CCN1Cc2ccccc2OC(c2ccccc2)C1)N[C@@H]1CS(=O)(=O)C[C@H]1O (stereo partly specified) | 4.7% (inactive) |  |
| CCOc1ccc(-c2ccc(SCC(=O)N3CCOCC3)nn2)cc1 | -17.8% (inactive) |  |
| Cc1ccc(-c2nc(S(=O)(=O)c3ccc(C)cc3)c(N3CCCCCC3)o2)cc1 | 45.5% (inactive) |  |
| COc1ccc(NC(=O)CSc2nccn2C2CCCC2)cc1OC | -3.75% (inactive) |  |
| O=c1c2ccccc2nc(/C=C/c2ccco2)n1-c1ccccc1O | -25% (inactive) |  |
| O=C(CCc1ccccc1F)N1CCN(c2ccccc2)CC1 | -8.27% (inactive) |  |
| COc1ccc(C)cc1N1C(=O)[C@@H]2C[C@H]1CN2Cc1cccc(OC)c1O | -3.08% (inactive) |  |

| SMILES | activity change, negative = inhibition | Potency |
| --- | --- | --- |
| CCCCOc1ccc(C(=O)Nc2cccc(-c3nc4ccccc4o3)c2C)cc1 | -21.3% (inactive) |  |
| Cc1ccc(OCCC(=O)OCC(=O)N2c3ccccc3NC(=O)C2(C)C)cc1 | -21.8% (inactive) |  |
| COc1ccc(S(=O)(=O)NCc2cccn2Cc2cccc(C)c2)cc1 | 71.6% (inactive) |  |
| CCc1ccccc1N1CC(c2nc3ccccc3n2CCCCOc2ccccc2)CC1=O (stereo unspecified) | 0% (inactive) |  |
| Cn1cc(-c2nc3cnc(N4CCNCC4)nc3n(CCc3ccccc3)c2=O)c2ccccc21 | -24.2% (inactive) |  |
| O=C(Nc1cccc(F)c1)N1CC2(CCN(C(=O)c3cnccn3)CC2)C1 | -4.89% (inactive) |  |
| CCC(=O)Nc1ccc2nc(SCC(=O)N3CCc4ccccc43)sc2c1 | -19.9% (inactive) |  |
| COc1ccccc1Cc1nc2ccccc2nc1SCC(=O)N1CCCc2ccccc21 | -15.7% (inactive) |  |
| Cc1ccc(S(=O)(=O)N(C)CC(=O)NCCc2c[nH]c3ccccc23)cc1 |  | 15.8 µM (active) |
| CC(=O)Nc1cc(C(=O)NCc2ccc(F)cc2)ccc1Sc1ccc(F)cc1 | -26.4% (inactive) |  |
| CC(C)(C)c1ccc(OC(=O)N2CCCCC2)cc1 | 25.1% (inactive) |  |
| COc1cc(/C=C/C2=CC(C)(C)NC(=S)N2)cc(OC)c1OC | -7.18% (inactive) |  |
| COc1cc(NC(=O)Cn2c(=O)n(Cc3ccco3)c(=O)c3oc4ccccc4c32)cc(OC)c1 | -14.1% (inactive) |  |
| CCc1ccc(NC(=O)c2cnc3c(-c4ccccc4)c(C)nn3c2C)cc1 | -13% (inactive) |  |
| Cc1ccc(Cn2cc(CN3CC(N4CCN(C)CC4)CS3(=O)=O)nn2)cc1 (stereo unspecified) | -21.6% (inactive) |  |
| O=C(NCCCN1CCN(c2cccc(Cl)c2)CC1)c1nnc(Cc2ccc(F)cc2Cl)o1 | -29.1% (inactive) |  |
| Cc1cccc(OCCSc2nc3ccc(NC(=O)COc4ccccc4C)cc3s2)c1 | 0% (inactive) |  |
| CCOc1ccccc1N(CC)C(=O)Nc1cn(C)c(=O)c2ccccc12 | -10.8% (inactive) |  |
| O=C(COc1ccccc1Cl)Nc1ccc2nc(SCC(=O)N3CCCC3)sc2c1 |  | 31.6 µM (active) |
| COc1ccccc1C1CN(Cc2ccccc2O)Cc2ccccc2O1 (stereo unspecified) | -7.77% (inactive) |  |
| CC1CN(Cc2nc3c(c(=O)n(C)c(=O)n3C)n2Cc2cccc(Cl)c2)CC(C)O1 (stereo unspecified) | -21.5% (inactive) |  |
| COc1ccc(NC(=O)CCN2CCN(CCO)CC2)cc1 | 11.4% (inactive) |  |
| CCc1ccccc1NC(=O)CSc1nc(C)c(C(=O)Nc2ccccc2)c(-c2ccc(Cl)cc2)c1C#N | -3.98% (inactive) |  |
| COc1cc(=O)n2c(c1C(=O)NC(C)c1ccco1)CCN(Cc1cc(C)cc(C)c1)CC2 (stereo unspecified) | -9.62% (inactive) |  |
